Assay outcomes from PubChem.
Vif-A3G inh: Vif-A3G binding inhibition; AID 602310; 410,000 compounds, 0.076% hits; HeLa A3G-eYFP + Vif (tagged APOBEC3G with the HIV-1 protein that degrades it), YFP fluorescence, overnight; Potency, µM (titrated, usually from 46.1 µM), for the others: at the top dose activity, negative = active, usual class: inhibitors; further: potency means the concentration at half of the fitted maximal effect; on the % scale 0 is the no-effect control and ±100 the full control effect; nearly all actives have a fitted effect of over 60% in size
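Read-out is eYFP fluorescence (Ex 488/Em 500-530) from Vif-expressing HeLa A3G-eYFP cells; more signal means A3G escaped Vif-mediated degradation. Cells plated overnight, compound pinned in, incubated overnight at 37 deg C.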
TRPML1 blocker: inhibitors of human TRPML1 channel. TRPML1-inducible cells, Ca2+ dye fluorescence, FDSS; stronger effect = lower value; inhibition of EC80 agonist-evoked calcium signal. 390,000 compounds, 0.02% hits. activity change, negative = inhibition, % (concentration not given with the values). Q9GZU1; in the data active means activity change below about -50%; inconclusive means between about -30% and that limit;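 further: stimulus is agonist 54-4 at its EC80 concentration; on the % scale 0 is the no-effect control and ±100 the full control effect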
Target sequence (Q9GZU1 whole entry, looked up): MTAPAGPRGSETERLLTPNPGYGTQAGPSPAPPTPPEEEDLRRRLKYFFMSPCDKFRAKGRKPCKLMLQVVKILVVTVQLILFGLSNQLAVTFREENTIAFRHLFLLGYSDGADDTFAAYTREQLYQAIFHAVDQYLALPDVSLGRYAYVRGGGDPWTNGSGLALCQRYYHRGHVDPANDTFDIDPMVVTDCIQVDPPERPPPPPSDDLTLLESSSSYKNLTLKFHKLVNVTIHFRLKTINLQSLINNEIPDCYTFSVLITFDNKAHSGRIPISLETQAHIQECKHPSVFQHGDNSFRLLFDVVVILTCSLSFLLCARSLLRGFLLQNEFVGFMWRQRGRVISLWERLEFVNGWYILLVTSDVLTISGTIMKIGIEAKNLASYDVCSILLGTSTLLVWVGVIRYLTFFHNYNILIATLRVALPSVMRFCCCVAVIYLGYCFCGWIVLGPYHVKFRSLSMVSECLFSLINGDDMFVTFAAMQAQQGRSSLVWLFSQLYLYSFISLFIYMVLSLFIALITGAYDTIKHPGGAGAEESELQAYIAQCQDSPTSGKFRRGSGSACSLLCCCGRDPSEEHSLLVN
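Calcium fluorescence in TRPML1-DL cells induced overnight with Tet: a 110 s read after compound pin addition, then a 110 s antagonist read after challenge with 54-4 at 4 uM final (EC80).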
PINK1 expr mod: changes PINK1 expression; PINK1 immunofluorescence, high-content cytometry, 24 h; Potency, µM (titrated, usually from 76.6 µM), for inactives: at the top dose activation (PINK1 increase), most hits filed as activators; 410,000 compounds, 0.2% hits; AID 624263; active means well fitted activation curve with a large enough effect; inconclusive means small, poorly fitted or top-dose-only effect; cell line not stated here; further: potency means the concentration at half of the fitted maximal effect; % of control where 0% means no effect; nearly all actives have a fitted effect of over 65% in size
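Stable cell line, 250 cells/well, 12 h attachment; compounds pinned at 5 concentrations, 24 h; CCCP control. Fixed with nuclear dye, primary antibodies 12 h at 10 degrees C, secondary plus cell stain; laser-scanning cytometer read.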
TRPML1 ag: agonists of human TRPML1 channel. Q9GZU1. TRPML1-expressing cells, Ca2+ dye fluorescence, FDSS. activation, % (concentration not given with the values). 410,000 compounds, 0.12% hits; in the data active means activation above about 50%; inconclusive means mostly about 30% to 49%; further: 0% is about no effect
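Kinetic FDSS Ca2+ read in Tet-induced TRPML1-DL cells (ABD Ca8 dye plus quencher, 45-90 min RT loading): baseline, then compound, then 110 s agonist window; EC80 agonist 54-4 at 4uM final added afterwards for a 110 s antagonist window.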
Vif-A3F inh: inhibitors of Vif-A3F interaction; HeLa A3F-eYFP + Vif (tagged APOBEC3F with the HIV-1 protein that degrades it), YFP fluorescence increase; AID 602313; Potency, µM (top dose mostly 46.1 µM), for the others: at the highest dose activity, negative = active; 390,000 compounds, 0.2% hits; further: potency means the concentration at half of the fitted maximal effect; % of control where 0% means no effect; nearly all actives have a fitted effect of over 65% in size
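Fluorescence increase (Ex 488/Em 500-530) after overnight compound treatment at 37 deg C flags inhibition of Vif-driven A3F-eYFP loss in stable HeLa A3F-eYFP/Vif cells seeded overnight beforehand.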
The depositor's hits bear a star; ? = inconclusive; . = no result given. Hits are enriched below; roughly 0.52% of the tested compounds scored in any of these assays. Unless noted, the call rests on the fitted dose curve; in most records, active means well fitted curve in the direction sought with a large enough effect; inconclusive means small, poorly fitted or top-dose-only effect, or another doubt; inactive means no such curve, though single readings can be large; an effect the other way counts as inactive or inconclusive.

SMILES	Vif-A3G inh	TRPML1 blocker	PINK1 expr mod	TRPML1 ag	Vif-A3F inh
O=C(Oc1ccc2ccc(OC(=O)N3CCCCCC3)cc2c1)N1CCCCCC1	5%	4	?	3	-8%
Cc1ccccc1Cn1cccc(C(=O)Nc2cc(Cl)ccc2C#N)c1=O	-4%	6	-3%	1	0%
CCn1c(O)c(/C=N/NC(=O)c2ccncc2)c(=O)n(CC)c1=S	?	-2	1%	1	7.9µM*
O=C1NC(=O)N(Cc2ccc(F)cc2)C(=O)/C1=C\c1ccoc1	2%	-19	16%	3	25µM*
C=Cc1cc(OC)c2c(c1)c(=O)oc1c2cc(OC)c2c(O)ccc(C3OC(C)C(O)C(C)(O)C3O)c21 (centres undefined)	-15%	-9	-7%	0	5%
C[C@H]1O[C@@H](O[C@H]2[C@@H](O)C[C@@H](O[C@H]3[C@@H](O)C[C@H](O[C@H]4CC[C@@]5(C)[C@H](CC[C@@H]6[C@@H]5CC[C@]5(C)[C@@H](C7=CC(=O)OC7)CC[C@]65O)C4)O[C@@H]3C)O[C@@H]2C)C[C@H](O)[C@@H]1O	-8%	.	-1%	0	.
Cc1ccccc1-[n+]1c(-c2ccccc2)cc(-c2ccccc2)cc1-c1ccccc1	-3%	11	10µM*	0	-2%
Oc1ccccc1-[n+]1c(-c2ccccc2)cc(-c2ccccc2)cc1-c1ccccc1	-2%	6	.	4	0%
COCCNC(=O)c1c(NC(=O)c2ccc(Br)o2)n(Cc2ccccc2)c2nc3ccccc3nc12	?	6	16%	2	11µM*
O=C(c1ccc(-c2ccccc2)cc1)C1CCCN(Cc2ccn[nH]2)C1 (centres undefined)	0%	-6	2%	0	0%
CN1CCCC2(CCN(C(=O)Oc3ccccc3)CC2)C1	.	.	0%	.	.
O=C(O)c1ccc(-[n+]2c(-c3ccccc3)cc(-c3ccccc3)cc2-c2ccccc2)cc1	1%	-10	0%	0	0%
COCCCNC(=O)c1c(NC(=O)c2ccco2)n(Cc2ccccc2)c2nc3ccccc3nc12	?	9	4%	1	.
O=C(Oc1c(Cl)cc(Cl)c2ccccc12)N1CCCCC1	-8%	-13	19%	68*	-8%
Cc1nn(-c2ccccc2)c2c1C(c1ccc(F)cc1F)C(C#N)=C(N)O2 (centres undefined)	0%	4	11µM*	0	0%
CCC(C)N1C(=O)/C(=C\c2ccc(N3CCCCCC3)cc2)C(=O)NC1=S (centres undefined)	-1%	16	-1%	-1	22µM*
[O-]c1ccccc1-[n+]1c(-c2ccccc2)cc(-c2ccccc2)cc1-c1ccccc1	4%	0	16µM*	3	-2%
CCN(CC)C(=O)c1ccc(NC(=O)CCn2nc(-c3ccc(Cl)cc3)c3ccccc3c2=O)cc1	-3%	0	4%	1	3%
Cc1ccc(N2C(=O)NC(=O)/C(=C\C=C\c3ccco3)C2=O)cc1C	?	-8	0%	4	22µM*
CCCCCn1c(NC(=O)c2ccco2)c(C(=O)OCC)c2nc3ccccc3nc21	11µM*	-3	6%	0	?
O=C1C(=O)c2ccccc2-c2ccccc21	-14%	-4	0%	4	-1%
Cc1ccc(-c2nc(CN3C(=O)CN=C(c4ccccc4Cl)c4cc(Cl)ccc43)c(C)o2)cc1	-13%	3	1%	0	3%
CN1/C(=C\C=C2C(=O)NC(=O)NC2=O)C(C)(C)c2ccccc21	?	-10	0%	81*	11µM*
N#Cc1ccc(CN2CCC3(CC2)CCN(C(=O)Oc2ccccc2)CC3)cc1	.	.	-1%	.	.
CCOC(=O)c1cnc(SCc2ccc(Cl)c(Cl)c2)nc1N1CC1	-23%	-6	9%	0	?
SMILES	Vif-A3G inh	TRPML1 blocker	PINK1 expr mod	TRPML1 ag	Vif-A3F inh
Nc1ccccc1-[n+]1c(-c2ccccc2)cc(-c2ccccc2)cc1-c1ccccc1	3%	-4	0%	1	1%
C=C(C)[C@@H]1[C@H]2OC(=O)[C@H]1[C@]1(O)C[C@H]3O[C@]34C(=O)O[C@H]2[C@]14C	1%	-2	-1%	1	0%
CC1(C)CSC(=NCc2ccccc2)N1	1%	8	5%	91*	-6%
Cc1ccc(/C=C2/C(=O)NC(=O)N(CCc3ccc(F)cc3)C2=O)s1	2%	0	10%	0	8.9µM*
C=CCC1(C(C)CCC)C(=O)N=C(S)NC1=O (centres undefined)	.	.	-1%	.	.
ClCCN(CCCl)c1ccc(C=Nc2ccc(/C=C/c3ccncc3)cc2)cc1	-7%	.	.	3	.
CN(C)c1ccc(/C=C2\C(=O)NC(=O)N(Cc3ccc(F)cc3)C2=O)cc1	0%	-11	5%	0	-24%
COCCCn1c(=O)/c(=C\c2ccccc2OC(F)F)s/c1=C(/C#N)C(=O)NCCOC	-8%	-5	?	4	25µM*
CCc1ccc(CN2CCN(Cc3cc(Br)ccc3O)CC2)cc1	1%	3	40µM*	-1	-1%
CCN1/C(=C/C=C/C2=[N+](CC)c3ccccc3C2(C)C)C(C)(C)c2ccccc21	2%	-15	-2%	76*	-1%
Cc1ccccc1-n1c(/C=C/c2ccc(N(C)C)cc2)nc2ccccc2c1=O	3.2µM*	-9	3%	?	?
Nc1ccc2c3c(cccc13)-c1ccccc1-2	?	-6	11µM*	?	?
Cc1ccccc1-n1c(/C=C/c2c(C)[nH]c3ccccc23)nc2ccccc2c1=O	-15%	16	0%	3	-7%
CN(C)c1ccc(/C=C/C=C2/C(=O)NC(=O)N(c3ccccc3)C2=O)cc1	?	-17	19%	0	7.9µM*
C[n+]1c(-c2ccccc2)cc(CCCCc2cc(-c3ccccc3)[n+](C)c(-c3ccccc3)c2)cc1-c1ccccc1	-5%	5	32µM*	0	2%
COc1ccccc1CN1CCCC2(CCN(C(=O)Oc3ccccc3)CC2)C1	.	.	1%	.	.
Cc1ccc(/C=C2\C(=O)NC(=O)N(CCc3ccc(F)cc3)C2=O)s1	2%	2	7%	-1	-14%
CN1CC=C2C(C#N)=C(N)C(C#N)(C#N)C(c3ccncc3)C2C1 (centres undefined)	1%	29	25µM*	4	0%
CCN1CCN(Cc2cc(Br)ccc2O)CC1	3%	5	-2%	0	1%
CN1CCN(c2ccc(/C=C3\C(=O)NC(=S)N(c4cccc(Br)c4)C3=O)o2)CC1	22µM*	-8	6%	12	25µM*
CCCCNC(=O)/C(C#N)=c1\s/c(=C\c2ccccc2OC(F)F)c(=O)n1CCCOC	?	-4	?	1	8.9µM*
CC1OC(O[C@H]2C[C@@H](O)[C@]3(CO)[C@H]4[C@H](O)C[C@]5(C)[C@@H](C6=CC(=O)OC6)CC[C@]5(O)[C@@H]4CC[C@]3(O)C2)C(O)C(O)C1O (some centres undefined)	-1%	.	-1%	-1	.
Brc1ccc(-[n+]2c(-c3ccccc3)cc(-c3ccccc3)cc2-c2ccccc2)cc1	-16%	37	25µM*	1	-6%
